# Pf Dd2 inh: blocks in vitro growth of P. falciparum Dd2 | P. falciparum Dd2 growth, SYBR Green, 72 h | Potency, µM (highest dose often 28.9 µM), for the others: top-dose activity, negative = inhibition, usual class: inhibitors | 4.3% of 120,000 active | AID 1347417; active = well fitted inhibition curve with a large enough effect;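 note: plate controls were DMSO vehicle for no effect and reference drug for full effect; nearly all actives have a fitted effect of over 65% in size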
#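 Infected erythrocytes (Dd2, 0.3% parasitemia, 2.5% hematocrit final) are added to compound in RPMI-1640/Albumax II medium, grown 72 h at 37C in low oxygen, then lysed with saponin/Triton-X containing SYBR Green and read by fluorescence.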
# Starred values were filed as active, the others as inactive; i = inactive; [ ] = another dose, or the depositor's remark. Shown is part of a subset that was picked to be rich in hits. Potency is the fitted concentration of half-maximal effect.
SMILES,Pf Dd2 inh
CNC(=O)[C@@H]1C[C@H](Oc2cccnc2)CN1C(=O)c1ccc(OC)nc1OC,-12.8%
CC(=O)NC[C@H]1C[C@@H]2CCN1C[C@@H]2c1cc(-c2ccccc2)nc(C)n1,i
COC[C@@H]1CN(C(=O)COc2ccc(Cl)cc2)C[C@H]1C(N)=O,-1.0%
Cc1ccccc1C(=O)Nc1sc2c(c1C(=O)N1CCCCC1)CCC(C(C)(C)C)C2 (centres undefined),5.62µM*
COc1ccccc1-c1cc([C@H]2CN3CC[C@H]2C[C@@H]3CNC(=O)CCC(=O)O)nc(C)n1,2.5%
CCN(CC)C(=O)c1sc2c(c1C)c(=O)n(CCc1ccccc1)c(=O)n2Cc1ccc(F)cc1Cl,10µM*
Cc1cc(=O)n2nc(N3CCC(C(=O)NCc4ccccc4Cl)CC3)sc2n1,-1.4%
OC1(CN2CCN(CCc3ccccn3)CC2)CNCCOC1 (centres undefined),1.8%
CC(C)c1nc2c(c(-c3ccc(O)cc3)n1)CN(C(=O)C1CC1)CC2,i
O=C1NC(=NC2CCCCC2)C2(CCN(Cc3cccnc3)CC2)N1c1cccnc1,7.8%
COc1ccccc1C(=O)NC(=O)Nc1ccc(-c2cc(C(F)(F)F)nn2-c2ccccc2)cc1,-28.4%
CCOc1ccc(NC(=O)N2CCc3cc(OC)c(OC)cc3C2CNC(=O)CC(C)C)cc1 (centres undefined),i
Cc1nc(-c2ccccc2Br)cc([C@H]2CN3CC[C@H]2C[C@@H]3CNC(=O)c2cccs2)n1,-21.5%
O=C(c1ccccn1)N1CCCC(CN2CCCC2)CC1 (centres undefined),26.5%
CC1CCN(C(=O)c2c(NC(=O)c3ccccc3Cl)sc3c2CCC(C(C)(C)C)C3)CC1 (centres undefined),11.2µM*
COc1ccccc1-c1cccc(COc2ccc3c(cnn3CC[S+](C)(=O)[O-])c2)c1,-29.2%[44.1 µM]
Cc1ccc(OCC(=O)N2CCN(CCc3ccncc3)CC2)cc1C,10µM*
CC(=O)NC[C@H]1CCN(S(=O)(=O)c2cc(F)ccc2C)C[C@H]1N(C)C,i
CC(=O)NC[C@H]1CCN(C(=O)c2ccc(C(F)(F)F)cc2)C[C@H]1N(C)C,22.3%
Cc1ccc(NC(=O)N2CCC(CCNC(=O)Cc3ccsc3)CC2)cc1F,i
CNC(=O)N1CCC2(CC1)CC(N1CCN(CC(C)C)CC1)CCO2 (centres undefined),-8.9%
COc1ccccc1C(=O)N1CCc2nc(C(C)C)nc(-c3ccc(Cl)cc3)c2CC1,-28.1%
COc1ccc(-c2ccc3c(c2)C(=O)N2CCN(C(=O)c4ccccc4)C[C@@H]2C(=O)N3)cc1,5.01µM*
Cc1nc(-c2ccco2)cc([C@H]2CN3CC[C@H]2C[C@@H]3CNC(=O)c2ccccc2)n1,i
Cc1noc(C)c1[S+](=O)([O-])N1CCCC2(CC(c3cccnc3)=NO2)C1 (centres undefined),-2.7%
SMILES,Pf Dd2 inh
CC(=O)N1CC2(CCCN2Cc2ccccn2)Cc2ccccc21 (centres undefined),-15.9%
Cc1nc(CCNC(=O)C2CCC2)no1,-4.1%
Cc1nc(-c2cccs2)cc([C@H]2CN3CC[C@H]2C[C@@H]3CNC(=O)Nc2cccc(C(F)(F)F)c2)n1,8.91µM*
CC(C)c1nc2c(c(-c3ccc(O)cc3)n1)CN(C(=O)Nc1ccc(Cl)cc1)CC2,11.2µM*
Cc1ccc(C(=O)N2CCc3nc(C(C)C)nc(-c4ccc(O)cc4)c3C2)cc1,i
O=C(O)[C@@H]1CN(C(=O)CCc2cccc(Cl)c2)C[C@H]1c1cccc(F)c1,-2.0%
Cc1ccc(NC(=O)CCCn2c(=O)c3cccn3c3ccccc32)c(C)c1,i
CNC(=O)CCn1ncc2cc(OCc3ccccc3-c3cnc(OC)nc3)ccc21,i
Cc1cc2nc(-c3cc(NC(=O)c4cc5ccccc5o4)ccc3Cl)oc2cc1C,i
Cn1nc(C(=O)N2CCc3nn(CC4CC4)c(=O)n3CC2)c2ccccc21,18.4%
CNCc1cn(C[C@H]2O[C@@H](CC(=O)N3CCN(c4ccccc4)CC3)[C@H](O)[C@@H]2O)nn1,-18.2%[44.1 µM]
CC(CCc1ccccc1)NC(=O)c1ccc(Cn2ccn3nc4c(c3c2=O)CCCC4)cc1 (centres undefined),8.91µM*
COc1ccc(C2C=C(c3ccccc3)Nc3nc(NC(=O)/C=C/c4ccccc4OC)nn32)cc1 (centres undefined),10µM*
CCOc1ccc(/C=C/C(=O)Nc2ccc3nc(N(CC)CC)cc(C)c3c2)cc1OC,1µM*
O=C1CCC(C(=O)N2CC(c3ncc4c(-c5ccc(F)cc5)nccn34)C2)N1 (centres undefined),-23.2%[44.1 µM]
N#Cc1cccc(NC(=O)NC[C@H]2C[C@@H]3CCN2C[C@@H]3CN2CCSCC2)c1,-3.5%[44.1 µM]
CCc1ccc(C(=O)c2cnc3ccc(F)cc3c2S(=O)(=O)c2ccccc2)cc1,11.2µM*
O=C(CCS(=O)(=O)c1cc2c(cc1Cl)NC(=O)CO2)NCc1ccccc1Cl,7.7%
Cc1sc2ncn(CC(=O)Nc3cccc(C(F)(F)F)c3)c(=O)c2c1S(=O)(=O)N1CCC(C)CC1,24.9%
O=C1[C@H]2CN(Cc3ccc(F)cc3F)C[C@H]2C(=O)N1CCN1CCc2ccccc2C1,-23.8%
Cn1cc(-c2cnc3[nH]cc(CC(=O)Nc4ccc(N5CCOCC5)cc4)c3c2)cn1,44.7%[44.1 µM]
CC(=O)Nc1ccc(S(=O)(=O)NCc2ccc3c(c2)CCN3C(C)=O)cc1,23.9%
COC1C(=O)N(c2cccc(F)c2)C12CCN(Cc1cccc(C#N)c1)CC2 (centres undefined),i
Cc1ccc(NS(=O)(=O)c2cn(C)c(C)n2)c(Br)c1,i
CC(C)c1nc2c(c(-c3ccc(Cl)cc3)n1)CCN(C(=O)c1ccc(C(F)(F)F)cc1)CC2,10µM*
SMILES,Pf Dd2 inh
COCCC(=O)N1CC(F)(F)C[C@H]1c1nc(COC)no1,28.9%
Cc1n[nH]c(C)c1CNC(=O)CCC[C@@H]1[C@H]2CCCN3CCC[C@@H](CN1Cc1ccccc1)[C@@H]23,-12.4%
O=C(c1ccco1)n1nc(-c2ccc(Cl)cc2)nc1NCc1ccc(F)cc1,60.9%
Cc1nc(-c2ccco2)cc([C@H]2CN3CC[C@H]2C[C@@H]3CNCC2CCCCC2)n1,3.16µM*
CC1(C)[C@H]2CC[C@@H](CNC(=O)c3cncc(Br)c3)[C@@H]1C2,-20.7%
Cc1ccc(CNC(=O)CCC[C@@H]2[C@H]3CCCN4CCC[C@@H](CN2Cc2ccccc2)[C@@H]34)o1,3.55µM*
Cc1cc(C)c2c(=O)cc(C(=O)Nc3sc4c(c3C(=O)NCc3ccco3)CCCC4)oc2c1,-2.6%
O=C1NCCCCCN(S(=O)(=O)c2cccc(F)c2)[C@H]2CCCC[C@@H]12,14.1%
Cc1ncsc1CN1CCCC(n2c(C)cnc2-c2cccnc2)C1 (centres undefined),-4.2%
CCN(CC)c1cc(C)c2cc(NC(=O)/C=C/c3cc(OC)c(OC)c(OC)c3)ccc2n1,1.12µM*
CCC(=O)N1Cc2ccccc2CC2(CCCCN2Cc2ccccn2)C1 (centres undefined),-19.4%
O=C([C@@H]1C[C@H](Oc2ccccc2)CN1C(=O)c1ccoc1)N1CCOCC1,22.2%
Cc1ccccc1C(=O)Nc1sc2c(c1C(=O)NCc1ccco1)CCC(C(C)(C)C)C2 (centres undefined),11.2µM*
Cc1nc(-c2cccs2)cc([C@H]2CN3CC[C@H]2C[C@@H]3CNC(=O)c2ccccc2)n1,7.94µM*
O=C(NCc1ccc(F)cc1)C1CCN(C(=O)c2cnn(-c3ccccc3)c2-n2cccc2)CC1,-6.4%
COC(=O)c1ccc(OCC2c3cc(OC)c(OC)cc3CCN2C(=O)Cc2ccc(OC)cc2)cc1 (centres undefined),10µM*
Cn1nc(C2CCNC2)c2c(C(=O)NCc3ccc(F)cc3)cc(C3CC3)nc21 (centres undefined),-23.2%
C[S+](=O)([O-])N1Cc2ccccc2CC2(CCCN(Cc3ccccn3)C2)C1 (centres undefined),-29.4%
